Reference: the supplement of paper PMC11417369
Over roughly 25,000 sequences, “ln(normalized median fluorescence intensity)” has its median near 9.7; the highest 2% begin near 11. This is one part of a sample in which the highest values are shown more often than they occur.

tested on: PfAP2-HC AP2 domain (GST-tagged); test: gcPBM binding intensity (ln(normalized median fluorescence intensity)); higher = stronger DNA binding
Outline: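 Binding intensity is the highest Masliner-normalised natural-log median intensity over replicate spots in either probe orientation. To obtain it, GST-tagged P. falciparum DNA-binding domains made in E. coli were incubated for 1 h on an Agilent 4 × 180k array of primer-extended double-stranded 36-bp intergenic genomic probes plus negative controls. Detection used Alexa488 anti-GST antibody with scanning at 488 nm.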

Row | Sequence | gcPBM binding intensity (ln)
1 | ATATTAAAAAAATATAAACACACAAAAAAAAAATAT [CACACA_site8283] | 9.91
2 | AAAATTTAATATAATGCACACATAAAAAAAAATTCA [CACACA_site8640] | 9.77
3 | AAAAAAAAAAGAAACACACACATATAGATTTATAAC [CACACA_site6927] | 10.9
4 | TATAATAAAATATGTACACACATACAGACATATATA [CACACA_site6693] | 9.99
5 | ATAATCCTTAAACACACACACACACTAATAAATAAA [CACACA_site8052] | 10.8
6 | GATATATTTTATATATGTACATACAAGGGTAAATAT [XGTACX_site1202] | 9.68
7 | ATAGTATACGGACACACACACACACCGATATATATA [CACACA_site5032] | 11.2
8 | TATACACATAGACACACACACATACACGCACATACA [CACACA_site6908] | 10.7
9 | AAAAAACATACATACACACACATAAATATATATATT [CACACA_site2699] | 10.4
10 | ATGTATGGAAATTTTACACACAAGAGTAGTTTAAAA [CACACA_site1710] | 9.9
11 | ATAGCATATATTTTTTGTACATATGTTATATATATA [XGTACX_site2184] | 9.66
12 | AAAAATTCCAGACACACACACACATATAAATAAATA [CACACA_site1232] | 11.1
13 | AAACTTGTAAGAAACACACACACACCCATATATATA [CACACA_site797] | 10.5
14 | AAAAAAAAAATATACACACACACATACACATAAATA [CACACA_site3808] | 10.4
15 | ATTGTCAAAACACGCACACACATATACATAATAACA [CACACA_site1742] | 11.1
16 | ATTAAATAAAATCATGCACACAATATATATTTTAAG [CACACA_site2495] | 9.71
17 | ATATAAAAAAATAATAAATAAATAAAAAGATTTCTT [XGTACX_negctrl_site110] | 9.65
18 | TACGCGAAATGAATATGTACATATATGAGGGCATAT [XGTACX_site4293] | 9.75
19 | TATATACACAAACACACACACACATACACCCACATA [CACACA_site8504] | 10.8
20 | AAAAAAAACACGCGCACACACACACCCACCCACCGA [CACACA_site2206] | 11.5

Row | Sequence | gcPBM binding intensity (ln)
21 | ATTATATATATCAGGTGTACGTAAAAAAAATGGACG [XGTACX_site1028] | 9.88
22 | TTTGTAAGTCTTTGTTGTACTCAATAGAATGAAGAA [XGTACX_site8930] | 9.45
23 | TACATACATACATACACACACACATCTATATTTATA [CACACA_site6171] | 10.6
24 | TATATAGCTAAAAACACACAAATATGTACACATAAA [CACACA_site7665] | 9.88
25 | TATTTATATGGACACACACACATATAAATAAATAAA [CACACA_site6346] | 10.2
26 | ATAAATAATATAAATACACACTAAAAAAAATATATA [CACACA_site4456] | 9.88
27 | TCTTACAAAAAACAAACAGAGAAAAATATAAGGAAA [XGTACX_negctrl_site520] | 9.61
28 | ACGTTTTATTTTTATTGTACTCACATTGAAATGAAT [XGTACX_site6094] | 10
29 | AAAAAAAACAGACACACACACATACAAAATATATAT [CACACA_site1449] | 10.7
30 | TGAATAATAAAAAATACACACACATATATATATATT [CACACA_site9146] | 10.1
31 | ATATATATTATCATTGTGCACTTATTTATATACCTT | 10
32 | ATATAAATATAGTGTGCACACACATAATATATATAT [CACACA_site8713] | 10.4
33 | AATAAAATAATAAAAGCACACAAGAATACACCCAAA [CACACA_site7919] | 10.6
34 | AATAAGCATAGACACACACACAAAAAAAAAAAAAAA [CACACA_site6476] | 10.1
35 | CAAAGACACAAACACACACACACATACATACATACA [CACACA_site453] | 11.3
36 | AGCTCTATATTTTACACATGCGATTTGGATATATAT [TGCATGCA_site105] | 9.84
37 | AAAAGAGAAATGGGCACACACACACCCATTATATAT [CACACA_site1530] | 10.2
38 | TATAAATTAATGACATGTACATAAAAGTATAGATGT [XGTACX_site6534] | 9.95
39 | ATATTATATAAATACACACACACATGCATGCACATA [CACACA_site4236] | 11.2
40 | ACCCATAAAAAGGATACACACACACCCACCCATATA [CACACA_site8205] | 10.6

Row | Sequence | gcPBM binding intensity (ln)
41 | TGGTAATACCCATACACACACACATACACATATATA [CACACA_site8877] | 10.3
42 | ACCATCCTTAATACTTATTTTTTCACAATTAAGTAA [GTGCAC_negctrl_site269] | 9.59
43 | ATAGAAACATATTGACGTACAGTATAATAATACAGT [XGTACX_site197] | 9.91
44 | TATTATATAAAATATTTTATTATATCATCTTCTCTA [XGTACX_negctrl_site319] | 9.44
45 | AAAACACCCAAACACACACACACATATATATATATA [CACACA_site9119] | 10.8
46 | TAATATATTAATATATGTACATATTTATATATCTAC [XGTACX_site7117] | 9.81
47 | ACATTATGCCATAAATGTACACATACATATACACAG [XGTACX_site1330] | 9.66
48 | TATTATTATTTTATGGTGCAAAAAAAAAAAAAAAAA | 8.83
49 | AGCATATTATCATATTGTACATATTATAATATATAT [XGTACX_site3907] | 9.69
50 | ACAATATGCAAAAAGTGTACACATTCATTTATATAA [XGTACX_site1061] | 10.1
51 | ATAAGAAAAGGACACACACACAAAAAAAAAAAAAAA [CACACA_site7351] | 11.1
52 | TATATATATAGACACACACACACATATATATATATA [CACACA_site9366] | 10.7
53 | TAACATATCTTTAATACACACTTAAAAAAGTACTTA [CACACA_site4532] | 9.41
54 | CTTATATAATTCGATAGTACATATTTTTATATATAT [XGTACX_site4045] | 9.68
55 | TGCAAGGAACAACACACACACACATAAATGTATATA [CACACA_site8149] | 11.4
56 | AGCACCCACCAACACACACACACACCCACCCACCGA [CACACA_site368] | 11.2
57 | AAATATATATACCACACACACATACCTCTATTTGTA [CACACA_site1854] | 11.1
58 | AAAATATATATAACTTGTACATATACATACGTATAT [XGTACX_site4570] | 9.77
